Screening data from PubChem.
In the library only some 4.7% were active in any assay of this set; here they are far more common.
TRHR agonist: TRH receptor (human) agonism; P34981; TRHR cells, calcium flux fluo-8, FDSS agonist mode; activation, % at 2 µM; 360,000 tested, 0.18% active; AID 493084; note: 0% is about no effect
Target sequence (P34981 whole entry, looked up): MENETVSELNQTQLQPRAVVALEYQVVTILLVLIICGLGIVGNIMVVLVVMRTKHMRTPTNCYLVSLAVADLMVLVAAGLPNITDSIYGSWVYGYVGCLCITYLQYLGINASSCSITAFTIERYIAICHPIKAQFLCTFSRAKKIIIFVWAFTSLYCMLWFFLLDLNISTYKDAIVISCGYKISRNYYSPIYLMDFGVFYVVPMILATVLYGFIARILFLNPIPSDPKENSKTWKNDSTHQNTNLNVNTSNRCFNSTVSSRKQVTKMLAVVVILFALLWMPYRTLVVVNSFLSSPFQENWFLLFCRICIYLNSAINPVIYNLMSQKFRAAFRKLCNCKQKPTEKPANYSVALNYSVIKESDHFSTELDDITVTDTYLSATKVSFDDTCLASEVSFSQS
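Steps: seed TRHR cells overnight; add fluo-8 no-wash Ca dye, RT 30 min–1.5 h; record 10 s baseline; pin-transfer compounds; monitor fluorescence 1 cycle/s for the agonist window. Calcium increases flag candidate agonists.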
D1 ag: activates the human D1 dopamine receptor; P21728; HEK293 T-REx D1 cells, calcium flux, agonist mode; activation, % at 2 µM; 360,000 tested, 1% active; AID 504660; note: 0% is about no effect
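Inducible HEK293 T-REx D1 cells, force-coupled to calcium signalling, were plated at 4000 cells/well with tetracycline and held overnight at 30 C. After no-wash calcium dye loading, compound-evoked calcium rise over 180 s flagged agonists.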
D1 antagonist: blocks dopamine activation of the human D1 receptor; P21728; HEK293 TREx D1 cells, calcium flux, dopamine EC80; active compounds read low; activity change, negative = inhibition, % at 10 µM; 360,000 tested, 3.2% active; AID 504652; in the data active = activity change below about -30%; note: % is set by controls: 0 for no effect and ±100 for the full control effect
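Using tetracycline-induced force-coupled D1 Hek293 cells and a calcium dye, signals were followed for 180 s after compound, then for 180 s after EC80 dopamine, to detect inhibitors.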
D1 PAM: potentiators of human D1 dopamine receptor; AID 504651; HEK293 TREx D1 cells, calcium flux, dopamine EC20 potentiation; potentiation, % at 10 µM; 360,000 tested, 0.036% active; P21728; in the data active = potentiation above about 30%; note: 0% is about no effect
TRHR enhancer: allosterically enhances the human TRH receptor | TRHR cells, fluo-8 calcium fluorescence, EC20 TRH enhancement | enhancement, % at 2 µM | 360,000 tested, 0.66% active | AID 493056; in the data active = enhancement above about 30%; note: 0% is about no effect
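Enhancer read-out: after compound pinning and an initial kinetic agonist-mode read, an EC20 of TRH (10 nM final) was injected and fluo-8 calcium signal (Ex 480/Em 530) followed at 1 s/cycle for 100 cycles in TRHR-expressing cells.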
Numbers without * were called inactive; ! = not confirmed by another sample. Cut-off read from the data, not from the text of the source, unless noted: active = activation above about 30%; inactive = the rest.

SMILES	TRHR agonist	D1 ag	D1 antagonist	D1 PAM	TRHR enhancer
O=C(Cn1c(=O)n(Cc2ccco2)c(=O)c2ccccc21)Nc1ccc(Cl)cc1Cl	1	1	0	0	7
CCOCCN(C(=O)c1ccccc1Cl)c1cccc(C)c1C	0	0	-38*	-9	17
COc1ccccc1C(=O)COC(=O)C(CCSC)NC(=O)COc1ccccc1 (configuration not stated)	0	4	9	-4	30*
CC(=O)c1cn(CCOc2cc(C)ccc2C)c2ccccc12	0	12	-14	-10	-13
O=C(NCCC1=CCCCC1)c1ccc2c(c1)N(Cc1ccccc1)C(=O)c1ccccc1S2(=O)=O	1	6	6	-3	1
COc1ccccc1NC(=O)Cn1c(=O)c(CNc2ccccc2)cc2cc(OC)c(OC)cc21	-1	69*	2	-2	3
CC1CCN(c2ccc(-c3cccc(NS(=O)(=O)c4ccc(Cl)s4)c3)nn2)CC1	0	3	-3	2	2
O=C(C[n+]1cc(-c2ccc(Cl)cc2)n2c1CCC2)N1c2ccccc2Sc2ccccc21	0	9	-3	-2	-6
CC(Sc1nccn1C)C(=O)Nc1ccc(C(N)=O)cc1 (configuration not stated)	0	3	27	-5	31*
Cc1cc(/C=c2\sc3nc4ccccc4n3c2=O)c(C)n1-c1ccc(C(=O)O)cc1	1	2	-7	-1	-3
O=c1ccc2cc(S(=O)(=O)N3CCN(c4ccccc4F)CC3)ccc2[nH]1	-1	12	-34*	-10	1
CCOc1ccccc1N1CCN(C(=O)Nc2ccc(Cl)c(Cl)c2)CC1	0	1	-36*	2	4
Cc1ccc(NC(=O)C2CCCN(S(=O)(=O)c3c(C)n[nH]c3C)C2)cc1Cl (configuration not stated)	3	36*	6	2	-7
O=C(Nc1ccc(N2CCN(Cc3ccccc3)CC2)cc1)c1ccco1	0	4	-30*	-4	-4
CCOC(=O)C1CCN(CCC(=O)Nc2ccc(Br)c(C)c2)CC1	2	136*!	4	-6	20
CCOc1ccc(S(=O)(=O)NCCC(=O)NCC(c2ccc(OC)cc2)N2CCCCC2)cc1 (configuration not stated)	0	2	3	-2	12
COc1ccc(NC(=O)c2sc3nc(C)c(C(=O)Nc4ccc(C)cc4C)c(-c4ccc(Cl)cc4)c3c2N)cc1	0	0	-3	0	0
CCn1ncc(C2=NOC(C(=O)Nc3cnn(C45CC6CC(CC(C6)C4)C5)c3)C2)c1C (configuration not stated)	2	34*	-25	-4	4
CCC(Sc1nc2ncccc2[nH]1)C(=O)NC1CCC(C)CC1 (configuration not stated)	1	0	7	-3	11
Cc1cccc(C(=O)NCCc2nc3ccccc3n2CCC(C)C)c1	-1	2	-10	-1	-9
CCN(CC)CCOC(=O)c1ccc(NC(=O)CCCN2C(=O)S/C(=C/c3ccc(OC)cc3)C2=S)cc1	1	3	-65*	-9	0
COc1cccc(N2CC(C(=O)Nc3ccc(F)cc3)CC2=O)c1 (configuration not stated)	2	10	3	-4	7
COc1ccccc1NC(c1ccc(Cl)cc1)c1nnc(-c2cccc(F)c2)o1 (configuration not stated)	1	5	-1	1	6
CCOc1ccc(OCCC(=O)OCC(=O)Nc2ccc3c(c2)OCO3)cc1	0	7	-53*	-6	-7
CC(C)Oc1ccc(CNC(=O)CCCn2c(=O)c3cccn3c3cccnc32)cc1	0	1	4	-2	25
CC(C)CN(C(=O)CN1CCN(S(=O)(=O)c2ccc3ccccc3c2)CC1)c1c(N)n(CC(C)C)c(=O)[nH]c1=O	0	0	-88*	-5	-1
